Test [1] is described as follows: qHTS assay for small molecule agonists of the antioxidant response element (ARE) signaling pathway (AID 651741; active means well fitted activation curve with a large enough effect in the signal ratio; the % refers to the signal ratio; further: potency means the concentration at half of the fitted maximal effect; on activation: % of control where 0% means no effect). An outline of the steps: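 Beta-lactamase reporter under ARE control in HepG2 cells, 2,000 per well, was induced by 16 h compound treatment at 37 C. Read-out was fluorescence from LiveBLAzer B/G FRET substrate after 2 h at room temperature.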
(Quantitative high-throughput screening tests each substance at several concentrations.)

A short description of test [2]: qHTS assay for small molecule activators of the p53 signaling pathway (AID 651743; active means well fitted activation curve with a large enough effect in the signal ratio, not every such curve was filed as active; the % refers to the signal ratio; further: potency means the concentration at half of the fitted maximal effect; on activation: series mostly up to about 92 µM; % of control where 0% means no effect). The following applies: HCT-116 p53RE-bla, beta-lactamase FRET ratio, 16 h; activation: active compounds read high. An outline of the steps:
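After 16 hours compound treatment at 37 C, HCT-116 cells stably expressing p53RE-driven beta-lactamase were loaded with LiveBLAzer B/G FRET substrate for 2 hours at room temperature. Fluorescence intensity served as the p53 activation read-out.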

Test [3] is described as follows: qHTS assay for small molecule activators of the nuclear factor-kappa B (NF-kB) signaling pathway (AID 651749; active means well fitted activation curve with a large enough effect in the signal ratio; the % refers to the signal ratio; further: series mostly up to about 77 µM; % of control where 0% means no effect). To be noted: NF-kB-bla ME-180 cells, beta-lactamase FRET ratio, 16 h; active compounds read high. An outline of the steps:
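Activation measured after 16 hr compound treatment at 37C, 5% CO2, of 2,000 ME-180 cells/well stably expressing an NF-kB response element–driven beta-lactamase reporter, via FRET-disruption fluorescence.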

For test [4], the target named is Tumor necrosis factor (Homo sapiens) (UniProt P01375). Kind of test: qHTS assay to identify small molecules that stimulate Tumor Necrosis Factor-alpha (TNF-alpha) secretion (AID 651757; active means well fitted curve in the direction sought with a large enough effect in the signal ratio; the % refers to the signal ratio; further: 0% is about no effect). In short, it runs like this: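 Human monocytic THP-1 cells are plated, treated with compound and held at 37 C for 17 hrs. Labeled anti-TNF-alpha antibody mixture is then added; after 3 hr at room temperature, TR-FRET signal reports secreted TNF-alpha.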

A short description of test [5]: qHTS assay for environmental chemicals that activate the Aryl hydrocarbon Receptor (AhR) signaling pathway (AID 651777). Further: nearly all actives have a fitted effect of over 15% in size. Further: potency means the concentration at half of the fitted maximal effect. On activation: % of control where 0% means no effect. To be noted: 1A2-DRE human hepatoma cells, luciferase, 24 h; activation: active compounds read high. In short, it runs like this: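 Luminescence read-out: One-Glo added for 30 min at RT after 24 hr compound treatment (37 C, 5% CO2) of human hepatoma cells expressing a DRE/CYP1A2 promoter–luciferase reporter; increased signal indicates AhR activation.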

The target of test [6] is Peroxisome proliferator-activated receptor alpha (Homo sapiens) (UniProt Q07869). The test can be described thus: qHTS assay for small molecule agonists of the peroxisome proliferator-activated receptor alpha (PPARalpha) signaling pathway (AID 651778). Further: % of control where 0% means no effect. The following applies: PathHunter PPARalpha complementation, chemiluminescence, 6 h; active compounds read high. An outline of the steps:
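Chemiluminescence from complemented enzyme reported PPARalpha activation in cells after 6 hr of compound treatment at 37 C. The detection reagent was incubated for 60 min at room temperature, and compounds were scored as agonists.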

A short description of test [7]: qHTS assay to identify small molecules that stimulate interleukin-8 (IL-8) secretion (AID 651758; active means well fitted activation curve with a large enough effect in the signal ratio; the % refers to the signal ratio; further: potency means the concentration at half of the fitted maximal effect; on activation: 0% is about no effect). In short, it runs like this: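 Secreted IL-8 measured homogeneously by TR-FRET (two labelled anti-IL-8 antibodies, 1-3 h at room temperature) after a 16 h, 37 C compound treatment of THP-1 cells at 2000 cells/well.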
Test [8] in a line: HTS Assay for Allosteric Antagonists of the Human D2 Dopamine Receptor: Hit Validation in HTRF (AID 624455).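 Further: stable D1 dopamine receptor cell line scored for blocking the D1 response; on the % scale 0 is the no-effect control and ±100 the full control effect.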 An outline of the steps: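 Inhibition of the D1-mediated response is measured by HTRF in cells that stably express the D1 dopamine receptor. Compounds reaching this step are hits from calcium-flux antagonism testing at EC80 dopamine in inducible Hek293 Trex D2 cells.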
(In TR-FRET formats the signal depends on donor and acceptor labels being close together.)

Test [9] deals with DNA polymerase iota (Homo sapiens) (UniProt Q9UNA4). The test can be described thus: qHTS for Inhibitors of Polymerase Iota: Confirmatory Assay for Cherry-picked Compounds (AID 720496). Further: potency means the concentration at half of the fitted maximal effect. To be noted: Pol iota primer extension, TAMRA/BHQ fluorescence. In short, it runs like this: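 Enzyme (10 nM Pol iota) and compound sit together for 15 min at room temperature. Adding annealed primer/TAMRA-reporter/BHQ-2-template substrate, 50 nM final, starts the reaction, which is followed by fluorescence over 10 min.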

Test [10] concerns the target DNA polymerase kappa (Homo sapiens) (UniProt Q9UBT6). The test can be described thus: qHTS for Inhibitors of Polymerase Kappa: Confirmatory Assay for Cherry-picked Compounds (AID 720501). Further: potency means the concentration at half of the fitted maximal effect. To be noted: purified Pol-kappa, fluorescent strand-displacement substrate. In short, it runs like this:
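Strand-displacement fluorescence read-out: TAMRA reporter released from a BHQ-2-quenched template, measured at 525/598 nm over a 10 min kinetic window. Substrate was 50 nM final; enzyme was 10 nM Pol-kappa, preincubated 15 min at room temperature with compound.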

Test [11] concerns the target DNA polymerase eta (Homo sapiens) (UniProt Q9Y253). Kind of test: qHTS for Inhibitors of Polymerase Eta: Confirmatory Assay for Cherry-picked Compounds (AID 720502). Further: potency means the concentration at half of the fitted maximal effect. The following applies: Pol eta primer extension, TAMRA/BHQ fluorescence, 10 min. In short, it runs like this: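 Readout: TAMRA dequenching, ex 525/em 598 nm, read at 0 and 10 min. Enzyme: 10 nM human Pol eta, preincubated with compound 15 min RT. Substrate: 50 nM final annealed primer/reporter/template duplex.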

From PubChem BioAssay (NCATS) come the findings set out here.

Each structure is given as a SMILES string. Several values for one entry are separate records, joined by “and”; a condition that tells them apart may be missing. Identical values can stand only once. Unmarked numbers belong to inactive results. Results filed as inconclusive are left out. A structure can be active in one record and inactive in another. The list shows a part of the results. Activity calls are given as the source filed them. Unless noted, the call rests on the fitted dose curve; in most records, active means well fitted curve in the direction sought with a large enough effect; inconclusive means small, poorly fitted or top-dose-only effect, or another doubt; inactive means no such curve, though single readings can be large; an effect the other way counts as inactive or inconclusive.

Chain of Peroxisome proliferator-activated receptor alpha (Homo sapiens) (Q07869 whole entry, looked up): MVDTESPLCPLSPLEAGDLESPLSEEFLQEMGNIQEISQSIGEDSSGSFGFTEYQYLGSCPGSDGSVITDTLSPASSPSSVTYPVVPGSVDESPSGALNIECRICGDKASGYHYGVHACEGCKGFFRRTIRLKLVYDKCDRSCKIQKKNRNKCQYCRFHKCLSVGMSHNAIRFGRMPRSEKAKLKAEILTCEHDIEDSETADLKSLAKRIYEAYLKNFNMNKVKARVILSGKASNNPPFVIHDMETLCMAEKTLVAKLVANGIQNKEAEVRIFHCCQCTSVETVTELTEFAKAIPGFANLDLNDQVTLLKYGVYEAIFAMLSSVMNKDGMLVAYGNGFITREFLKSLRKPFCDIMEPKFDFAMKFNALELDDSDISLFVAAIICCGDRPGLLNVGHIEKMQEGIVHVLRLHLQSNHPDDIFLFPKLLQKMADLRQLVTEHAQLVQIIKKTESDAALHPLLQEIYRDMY
Chain of DNA polymerase eta (Homo sapiens) (Q9Y253 whole entry, looked up): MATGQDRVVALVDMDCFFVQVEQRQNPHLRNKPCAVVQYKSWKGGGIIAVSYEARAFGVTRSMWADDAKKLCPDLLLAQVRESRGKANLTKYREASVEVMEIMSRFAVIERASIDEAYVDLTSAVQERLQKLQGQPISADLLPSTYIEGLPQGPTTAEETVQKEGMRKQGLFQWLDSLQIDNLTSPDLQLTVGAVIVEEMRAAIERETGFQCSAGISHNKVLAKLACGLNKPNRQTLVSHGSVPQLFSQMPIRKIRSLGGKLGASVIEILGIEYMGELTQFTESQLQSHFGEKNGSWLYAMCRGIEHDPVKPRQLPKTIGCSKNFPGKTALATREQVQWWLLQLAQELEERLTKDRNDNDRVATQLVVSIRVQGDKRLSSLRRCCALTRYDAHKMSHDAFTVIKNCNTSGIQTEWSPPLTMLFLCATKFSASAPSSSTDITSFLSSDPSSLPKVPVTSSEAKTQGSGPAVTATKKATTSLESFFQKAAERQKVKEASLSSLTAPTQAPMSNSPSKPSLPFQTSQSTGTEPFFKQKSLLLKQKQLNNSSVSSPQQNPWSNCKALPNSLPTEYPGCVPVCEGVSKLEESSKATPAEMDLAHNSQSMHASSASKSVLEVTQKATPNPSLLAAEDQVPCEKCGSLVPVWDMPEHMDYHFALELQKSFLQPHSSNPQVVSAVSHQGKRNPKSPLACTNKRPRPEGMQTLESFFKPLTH
Chain of Tumor necrosis factor (Homo sapiens) (P01375 whole entry, looked up): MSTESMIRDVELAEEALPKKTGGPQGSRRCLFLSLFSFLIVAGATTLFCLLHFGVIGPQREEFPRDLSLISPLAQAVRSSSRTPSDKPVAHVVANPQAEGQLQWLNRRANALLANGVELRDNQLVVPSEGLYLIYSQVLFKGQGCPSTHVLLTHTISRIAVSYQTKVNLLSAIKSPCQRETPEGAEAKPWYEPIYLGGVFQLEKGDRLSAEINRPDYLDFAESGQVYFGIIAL
Chain of DNA polymerase kappa (Homo sapiens) (Q9UBT6 whole entry, looked up): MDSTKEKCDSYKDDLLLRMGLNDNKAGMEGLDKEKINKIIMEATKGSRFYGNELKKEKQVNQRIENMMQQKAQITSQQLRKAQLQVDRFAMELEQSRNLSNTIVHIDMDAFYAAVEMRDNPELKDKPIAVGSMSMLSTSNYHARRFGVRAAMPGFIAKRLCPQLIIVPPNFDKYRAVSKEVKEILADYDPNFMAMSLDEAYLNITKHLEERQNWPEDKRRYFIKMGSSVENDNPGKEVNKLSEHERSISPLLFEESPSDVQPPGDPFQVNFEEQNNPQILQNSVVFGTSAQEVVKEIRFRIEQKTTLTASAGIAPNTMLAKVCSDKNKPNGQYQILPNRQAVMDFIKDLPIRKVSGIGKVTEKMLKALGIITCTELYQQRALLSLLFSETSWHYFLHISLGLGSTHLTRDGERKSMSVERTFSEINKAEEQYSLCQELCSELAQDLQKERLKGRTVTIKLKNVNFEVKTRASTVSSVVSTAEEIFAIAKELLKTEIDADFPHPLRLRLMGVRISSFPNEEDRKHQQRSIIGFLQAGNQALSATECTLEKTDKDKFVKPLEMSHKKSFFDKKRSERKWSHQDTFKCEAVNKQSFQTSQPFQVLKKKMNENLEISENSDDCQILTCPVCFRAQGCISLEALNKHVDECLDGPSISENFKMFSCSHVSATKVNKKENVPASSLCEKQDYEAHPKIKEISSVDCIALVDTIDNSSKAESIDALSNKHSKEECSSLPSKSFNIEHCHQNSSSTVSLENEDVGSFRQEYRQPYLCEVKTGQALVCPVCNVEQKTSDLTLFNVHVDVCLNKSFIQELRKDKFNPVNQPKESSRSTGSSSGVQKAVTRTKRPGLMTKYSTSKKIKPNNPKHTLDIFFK
Chain of DNA polymerase iota (Homo sapiens) (Q9UNA4 whole entry, looked up): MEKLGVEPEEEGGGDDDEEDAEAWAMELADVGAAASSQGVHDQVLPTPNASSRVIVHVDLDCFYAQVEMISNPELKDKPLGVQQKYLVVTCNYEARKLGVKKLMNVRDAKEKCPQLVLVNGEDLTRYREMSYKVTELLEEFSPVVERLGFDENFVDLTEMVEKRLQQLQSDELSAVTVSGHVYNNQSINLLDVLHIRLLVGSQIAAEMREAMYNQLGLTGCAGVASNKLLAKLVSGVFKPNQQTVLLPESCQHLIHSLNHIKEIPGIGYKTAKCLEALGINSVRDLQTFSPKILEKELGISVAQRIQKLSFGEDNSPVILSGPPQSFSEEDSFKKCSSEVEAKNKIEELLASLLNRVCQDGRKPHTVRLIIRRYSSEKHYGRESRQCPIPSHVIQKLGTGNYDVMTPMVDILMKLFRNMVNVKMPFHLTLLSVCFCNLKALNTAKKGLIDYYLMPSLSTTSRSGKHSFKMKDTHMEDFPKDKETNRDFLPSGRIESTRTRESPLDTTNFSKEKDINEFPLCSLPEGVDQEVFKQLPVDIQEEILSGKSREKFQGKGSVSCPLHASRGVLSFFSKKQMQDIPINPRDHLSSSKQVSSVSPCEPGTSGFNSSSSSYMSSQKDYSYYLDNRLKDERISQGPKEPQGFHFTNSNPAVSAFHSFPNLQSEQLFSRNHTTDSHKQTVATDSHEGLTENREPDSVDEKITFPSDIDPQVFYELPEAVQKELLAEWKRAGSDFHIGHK

Regarding `CC(C)NCC(O)COc1cccc2ccccc12` (centres undefined), the Potency result in [1] is “inactive”. Further, the activation in test [2] was -4.3% and -0.33%; in test [3] it was -0.327% and 0.291%; in test [5] it was 1.27% and 9.4%. Besides, the compound was called inactive in test [4]. Further, in test [6], the max response was -1.25% and -0.701%.

For the compound `O=C(Nc1ccccc1)c1cc([N+](=O)[O-])ccc1Cl`, the values for the Potency in test [1] and in test [5] were 1.22 µM (active) and 14.1 µM (active), respectively. Moreover, the activation in [2] was 4.29%. Also, the max response in test [6] was 0.605%.

As for `O=C(O)[C@H](O)[C@@H](O)[C@H](O)[C@H](O)CO`, the Potency result in [1] was “inactive”. Further, the activation is -5.45% in test [3] and -0.169% in [5]. In addition, the max response in test [6] was -0.488%.

For the compound `S=c1[nH]c2ccccc2s1`, the Potency in [1] was 37.6 µM (active) and 27.3 µM (active). Further, the activation in test [2] was -3.47% and -2.03%. Further, in test [7], the Potency result was “inactive”. Besides, in test [6], the max response is -10.8% and -7.19%.

Regarding `O=C1CN(/N=C/c2ccc([N+](=O)[O-])o2)C(=O)N1`, the activation in [2] is 5.55%; in test [5] it was 4.15%. In [7], the Potency entry was “inactive”. In addition, the max response in test [6] is -1.28%.

On to `CC1(C)S[C@@H]2[C@H](NC(=O)[C@H](N)c3ccccc3)C(=O)N2[C@H]1C(=O)O`, for which the activation was 1.65% in test [2] and 0.371% in test [5]. In addition, in [4], the outcome was inactive. Further, the max response in test [6] is -1.69%.

Consider `CN1CCC[C@H]1c1cccnc1`, for which the Potency entry in test [8] is “inactive”. In test [4], the compound was called inactive. Besides, the activation in test [5] is 0.841% and 0.227%. For the same compound, the max response in test [6] is -3.15% and -0.899%.

In the case of `Nc1nc2ccc([N+](=O)[O-])cc2s1`, the Potency in test [1] is 66.8 µM (active). The values for the activation in [3] and in test [5] were -0.326% and 8.89%, respectively. Besides, in test [6], the max response was -11%.

Regarding `COc1cc(/C=C/C(=O)CC(=O)/C=C/c2ccc(O)c(OC)c2)ccc1O`, the Potency is 25.9 µM (active) in test [1] and 31.6 µM (active) in test [2]. The max response in [6] was -5.38%.

`CN(C)c1ccc(N=NS(=O)(=O)O)cc1`: the Potency in test [1] was 37.6 µM (active) and 24.3 µM (active); in test [5], 70.8 µM (active). The activation in test [2] was -1.59% and 15.3%; in test [5], 10.4%. In addition, the max response in test [6] was -7.89% and -1.86%.

As for `C#C[C@]1(O)CC[C@H]2[C@@H]3CCc4cc(O)ccc4[C@H]3CC[C@@]21C`, the activation was 11.3% and 11.7% in test [2]; 2.58% and -0.453% in test [3]; -0.528% and -0.741% in [5]. In test [4], the compound was called inactive. The Potency in test [7] is 75 µM (active). Also, in test [6], the max response is -1.9% and -2.24%.

`c1cnc2c(c1)ccc1cccnc12`: in test [8], the Potency result was “inactive”. The activation in [3] is 1.8%; in [5] it was 2.54%. Besides, the max response in test [6] is -3.72%.

As to `CCCOC(=O)c1ccc(O)cc1`, the activation was -1.88% and -2.94% and -1.35% in test [2]; 3.41% and 2.32% in test [5]. Besides, in test [4], the outcome was inactive. For the same compound, the Potency result in test [7] is “inactive”. Also, the max response in test [6] is 0.116% and 2.06% and -4.76%.

Consider `CO/N=C(\C(=O)N[C@@H]1C(=O)N2C(C(=O)O)=C(COC(C)=O)CS[C@H]12)c1csc(N)n1` (stereo in doubt), for which the Potency in [9] was 18.9 µM (active); in test [10], 9.47 µM (active) and 8.44 µM (active); in test [11], 15.1 µM (active) and 19 µM (active) and 8.49 µM (active).

In the case of `Nc1ccc(O)c([N+](=O)[O-])c1`, in [1], the Potency was 26.6 µM (active) and 24.3 µM (active). The activation in [3] is -0.599% and -0.904%; in test [5], 4.17% and 0.649%. Besides, the max response in test [6] is -1.01% and 0.176%.

`N=C1N=C(N)c2cc3ccccc3cc21`: the values for the Potency in test [1] and in test [2] were 16.8 µM (active) and 35.5 µM (active), respectively. The call in test [4] was inactive. Moreover, the activation in [5] was 12.9%. Besides, the max response in [6] is -3.58%.
